Results filed as inconclusive are left out. Values without a mark were called inactive. Calls of active or inactive are those of the source. Calls follow the shape of the dose curve; as a rule, active = well fitted activation curve with a large enough effect; inconclusive = small, poorly fitted or top-dose-only effect; inactive = no such curve, though single readings can be large or run the other way.
Potency is read from the fitted curve at half-maximal effect.

Sequence of Relaxin receptor 1 (Homo sapiens) (Q9HBX9 whole entry, looked up): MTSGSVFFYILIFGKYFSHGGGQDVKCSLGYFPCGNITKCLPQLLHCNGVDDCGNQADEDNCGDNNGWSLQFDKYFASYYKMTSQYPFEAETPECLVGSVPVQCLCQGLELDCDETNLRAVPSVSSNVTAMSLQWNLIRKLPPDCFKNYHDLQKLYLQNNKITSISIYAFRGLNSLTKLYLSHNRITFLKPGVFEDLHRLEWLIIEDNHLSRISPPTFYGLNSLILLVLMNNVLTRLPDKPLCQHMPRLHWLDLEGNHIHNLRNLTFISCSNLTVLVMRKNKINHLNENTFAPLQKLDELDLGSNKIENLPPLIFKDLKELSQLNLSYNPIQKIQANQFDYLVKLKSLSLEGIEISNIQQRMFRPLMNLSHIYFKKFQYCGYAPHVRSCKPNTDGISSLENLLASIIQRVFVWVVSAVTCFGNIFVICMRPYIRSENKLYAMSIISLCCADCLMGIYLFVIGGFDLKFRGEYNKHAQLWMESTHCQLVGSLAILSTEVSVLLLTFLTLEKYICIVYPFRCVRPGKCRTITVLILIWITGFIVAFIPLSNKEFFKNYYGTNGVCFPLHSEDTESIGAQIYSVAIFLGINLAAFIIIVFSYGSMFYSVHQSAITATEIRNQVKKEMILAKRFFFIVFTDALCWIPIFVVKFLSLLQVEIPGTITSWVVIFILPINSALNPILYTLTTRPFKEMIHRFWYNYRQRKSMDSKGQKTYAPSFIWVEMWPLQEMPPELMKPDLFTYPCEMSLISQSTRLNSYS

This test addresses Relaxin receptor 1 (Homo sapiens) (UniProt Q9HBX9). The test can be described thus: qHTS Assay for Agonists of the Relaxin Receptor RXFP1: RXFP1 Hit Validation. Also: nearly all actives have a fitted effect of over 65% in size.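 As to activation: cAMP rise lowers the TR-FRET signal in lysed cells with PDE4 inhibitor present; 0% = buffer-only basal and 100% = 29 nM porcine relaxin.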 The following applies: HEK293T-RXFP1 cAMP TR-FRET, 30 min; series mostly up to 115 µM; activation: at the top concentration.
Take `Cc1ccc(C(=O)Nc2ccccc2C(N)=O)o1`: the “activation” value is -4.18% [at 125 µM].

With `O=C(CN1C(=O)c2cccc3cccc(c23)C1=O)NCCN1CCOCC1`, the “activation” value is 28.1% [at 45 µM]. On to `CCN(c1ccccc1)S(=O)(=O)c1ccc(OC)c(NC(=O)C2CC(=O)N(Cc3ccccc3)C2)c1` (stereo unspecified), for which the “activation” value is -5.54%. With `CCc1cc2c(=O)nc3n(c2s1)Cc1ccccc1/C3=C(/O)c1cccc([N+](=O)[O-])c1`, the Potency is 5.3 µM (active).

Turning to `O=C(O)CNC(=O)c1ccccc1NC(=O)c1ccco1`, the “activation” value was 2.24% [at 125 µM]. `Cc1cc(Br)c2nc3c(c(C(=O)O)c2c1)CCCCC3`: the Potency was 1.94 µM (active). As for `CC[n+]1ccc(/C=C/c2ccc(N(C)C)cc2)c2ccccc21`, the “activation” value is -21.8%. Take `COc1cc(-c2nnc(SCC(=O)N(C)C3CCS(=O)(=O)C3)o2)cc(OC)c1OC` (stereo unspecified): the “activation” value was 6.14% [at 45 µM]. In the case of `Cn1c(N)c(C(=O)CSc2nnc(NC3CCCCC3)s2)c(=O)n(C)c1=O`, the “activation” value is -27%. For `COc1ccc(OC)c(CNC(=O)C2CCN(C(=O)N(C)C)CC2)c1`, the “activation” value is -4.27%.

As to `O=C(Nc1cccc(C(F)(F)F)c1)c1ccccc1NC(=O)C1CCCCC1`, the Potency is 11.9 µM (active). In the case of `O=C(O)CCNc1ccc(NCCC(=O)O)c2c1C(=O)c1ccccc1C2=O`, the “activation” value is -0.904%. For the compound `CC(C)(C)C(=O)Nc1ccccc1C(=O)NCc1ccco1`, the “activation” value was 7.47% [at 125 µM]. Same read-out and setting: to `Cc1cc(C)c(C(=O)CSc2n[nH]c(=O)n2C2CC2)cc1C` belongs -3.14%. With `O=C(Oc1ccccc1)Oc1ccc2c(c1)oc(=O)c1ccccc12`, the Potency is 21.8 µM (active). In the case of `Nc1c(S(=O)(=O)O)cc(NC(=O)c2ccccc2)c2c1C(=O)c1ccccc1C2=O`, the “activation” value is 10.9% [at 45 µM]. On the same count and under the same terms, the value for `CCN(CC)S(=O)(=O)c1ccc(N2CCOCC2)c(NC(=O)c2cc([N+](=O)[O-])ccc2Cl)c1` was 14.6%; that for `N#C/C(=C/c1ccc(OCc2ccccc2)cc1)C(=O)NC1CCCCC1` was 12.2% [at 45 µM]. In the case of `C=C[C@@]1(C)CC(=O)[C@]2(O)[C@@]3(C)[C@@H](O)CCC(C)(C)[C@@H]3[C@H](O)[C@H](OC(C)=O)[C@@]2(C)O1`, the Potency was 0.0388 µM (active). Consider `Cc1cc(C)c(NC(=O)CS(=O)CC(=O)Nc2ccc(F)cc2F)c(C)c1` (stereo unspecified), for which the “activation” value is 3.66%.

Take `CCN(CC)CCCCCC(=O)Nc1ccccc1C(=O)Nc1ccccc1`: the “activation” value is -3.6% [at 125 µM]. On to `COC(=O)c1c(NC(=O)c2cccc(N3C(=O)CCC3=O)c2)sc2c1CCN(C(C)=O)C2`, for which the “activation” value is 28.6%. As for `COC(=O)c1nc2ccc(N3CCOCC3)cc2c(C)c1C(=O)OC`, the Potency was 34.6 µM (active). On to `CC(=O)CCCCn1c(=O)c2c(ncn2C)n(C)c1=O`, for which the “activation” value was 27.5%.

`O=[N+]([O-])c1cc2c(c(CSc3nnc4ccccn34)c1)OCOC2`: the Potency is 30.9 µM (active).

For `C=C(C)C(=O)Nc1cccc(C2=NOC3(C2)C[C@@H](C(N)=O)N(C(=O)c2ccc(Cl)cc2)C3)c1` (stereo partly specified), the “activation” value is 4.05%. As for `Cc1cc(C)nc(NS(=O)(=O)c2ccc(N3C(=O)c4ccccc4C3=O)cc2)n1`, the Potency was 29.8 µM (active).

As to `Cc1ccccc1NC(=O)CNc1ccccc1C(=O)NCc1ccco1`, the “activation” value was 5.5% [at 125 µM]. For `COC(=O)Cn1cnc2c(C#N)c3n(c2c1=O)CCCCC3`, the Potency was 13.8 µM (active). Consider `O=C(Nc1ccccc1C(=O)NCc1ccc(Cl)cc1)c1ccco1`, for which the “activation” value is -6.16% [at 125 µM]. For the compound `Brc1ccc2ncnc(NCc3cccnc3)c2c1`, the Potency is 38.9 µM (active).

In the case of `CCN(CC)S(=O)(=O)c1ccc(C)c(NC(=O)Cn2cnc3cc([N+](=O)[O-])ccc3c2=O)c1`, the Potency is 38.9 µM (active).

With `O=C(O)c1ccc(N=C2NC(=O)C(CO)(CO)S2)cc1`, the “activation” value was 4.45% [at 45 µM]. Take `COc1ccc(CC(=O)N/N=C/c2cccnc2)cc1OC`: the “activation” value was -6.39%.

As to `O=C(Nc1ccccc1C(=O)NCc1ccco1)c1ccccc1`, the “activation” value is 16.5% [at 125 µM]. With `O=C(Nc1ccc(Cl)cc1)Nc1ccccc1Sc1ncc([N+](=O)[O-])s1`, the “activation” value is 7.1%.

The values are drawn from PubChem BioAssay AID489012 (National Center for Advancing Translational Sciences (NCATS), 2010).
